Assays:
Assay in all cases: log2 ratio of Biotin-Ahx-Ub-VS probe labelling (fragment/DMSO); higher = less target engagement (more negative = stronger competition), active = hit call of the paper (q ≤ 0.05, log2 ratio ≤ -1)
Conditions in all cases: compound concentration: 200 uM; treatment time: 3 h
[1] = target: USP34 (UniProt Q70CQ2)
How it was run: (§1)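 Each value is an average log2 ratio of fragment to vehicle, tested by unpaired t-test. The underlying Spectronaut label-free quantities were global-median-normalised, and only proteins with ≥2 unique peptides were included. Triplicate HEK293T lysate samples (495 µg) were exposed to fragment at 200 µM or vehicle for 3 h, then to Biotin-Ahx-Ub-VS at 0.5 µM final for 1 h, before NeutrAvidin enrichment of labelled DUBs, LysC and trypsin digestion, and diaPASEF LC-MS/MS.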

[2] = target: T1, USP36 (UniProt Q9P275)
T1 sequence (whole entry): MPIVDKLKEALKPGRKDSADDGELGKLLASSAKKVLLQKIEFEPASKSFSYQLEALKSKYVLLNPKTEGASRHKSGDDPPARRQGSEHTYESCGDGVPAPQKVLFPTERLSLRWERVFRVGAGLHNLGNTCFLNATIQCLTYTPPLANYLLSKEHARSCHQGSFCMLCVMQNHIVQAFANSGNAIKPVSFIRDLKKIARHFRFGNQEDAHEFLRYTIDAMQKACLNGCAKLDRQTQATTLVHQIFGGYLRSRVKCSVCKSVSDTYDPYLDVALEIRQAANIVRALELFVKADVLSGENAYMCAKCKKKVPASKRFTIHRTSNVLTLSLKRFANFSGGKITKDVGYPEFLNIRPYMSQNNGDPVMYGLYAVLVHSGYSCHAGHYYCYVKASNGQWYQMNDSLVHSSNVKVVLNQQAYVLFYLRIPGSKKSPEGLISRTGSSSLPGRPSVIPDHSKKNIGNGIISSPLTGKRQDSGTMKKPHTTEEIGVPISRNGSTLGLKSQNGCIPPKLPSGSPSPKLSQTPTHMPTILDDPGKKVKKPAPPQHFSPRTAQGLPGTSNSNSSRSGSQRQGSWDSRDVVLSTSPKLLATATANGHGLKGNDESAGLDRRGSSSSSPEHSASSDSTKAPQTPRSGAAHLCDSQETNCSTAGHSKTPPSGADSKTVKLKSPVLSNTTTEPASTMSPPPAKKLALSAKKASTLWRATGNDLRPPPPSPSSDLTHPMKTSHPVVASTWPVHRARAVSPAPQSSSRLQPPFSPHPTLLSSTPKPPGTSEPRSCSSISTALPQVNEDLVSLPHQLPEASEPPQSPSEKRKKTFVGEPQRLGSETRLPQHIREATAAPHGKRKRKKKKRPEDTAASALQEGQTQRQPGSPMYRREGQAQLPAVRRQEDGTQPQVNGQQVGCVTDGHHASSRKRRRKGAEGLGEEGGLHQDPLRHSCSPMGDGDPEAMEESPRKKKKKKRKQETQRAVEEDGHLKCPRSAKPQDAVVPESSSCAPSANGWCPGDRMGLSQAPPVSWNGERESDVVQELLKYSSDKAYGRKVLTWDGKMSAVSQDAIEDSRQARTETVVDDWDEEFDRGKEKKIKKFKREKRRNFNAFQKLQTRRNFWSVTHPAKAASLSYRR
How it was run: as §1

[3] = target: T2, USP38 (UniProt Q8NB14)
T2 sequence (whole entry): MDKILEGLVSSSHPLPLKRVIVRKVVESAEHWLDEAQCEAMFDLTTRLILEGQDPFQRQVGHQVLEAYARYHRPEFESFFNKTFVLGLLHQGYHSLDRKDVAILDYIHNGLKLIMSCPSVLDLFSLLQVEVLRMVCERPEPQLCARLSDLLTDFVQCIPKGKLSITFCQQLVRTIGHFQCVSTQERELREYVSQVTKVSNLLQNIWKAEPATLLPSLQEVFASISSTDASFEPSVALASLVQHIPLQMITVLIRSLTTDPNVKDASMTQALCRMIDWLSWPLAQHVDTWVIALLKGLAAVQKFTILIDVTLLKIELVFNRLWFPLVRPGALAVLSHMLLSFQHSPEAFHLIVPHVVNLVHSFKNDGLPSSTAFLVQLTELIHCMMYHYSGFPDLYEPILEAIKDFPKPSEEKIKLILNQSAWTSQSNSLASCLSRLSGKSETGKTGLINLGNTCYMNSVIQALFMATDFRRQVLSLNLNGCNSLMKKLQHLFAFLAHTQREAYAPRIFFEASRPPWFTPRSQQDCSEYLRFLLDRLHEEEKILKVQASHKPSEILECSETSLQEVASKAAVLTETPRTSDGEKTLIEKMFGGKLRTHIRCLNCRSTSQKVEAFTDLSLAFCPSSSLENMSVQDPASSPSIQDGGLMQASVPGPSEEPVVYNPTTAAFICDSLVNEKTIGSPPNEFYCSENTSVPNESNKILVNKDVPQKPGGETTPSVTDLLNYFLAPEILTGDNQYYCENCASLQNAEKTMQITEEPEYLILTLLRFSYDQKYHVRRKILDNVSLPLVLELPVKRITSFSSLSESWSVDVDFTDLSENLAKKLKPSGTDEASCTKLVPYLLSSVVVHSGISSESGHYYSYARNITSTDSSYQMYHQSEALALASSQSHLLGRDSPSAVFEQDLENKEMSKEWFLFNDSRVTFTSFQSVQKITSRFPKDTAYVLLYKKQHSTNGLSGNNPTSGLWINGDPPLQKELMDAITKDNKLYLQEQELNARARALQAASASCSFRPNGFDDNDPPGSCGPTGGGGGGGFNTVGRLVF
How it was run: as §1

[4] = target: T3, USP39 (UniProt Q53GS9)
T3 sequence (whole entry): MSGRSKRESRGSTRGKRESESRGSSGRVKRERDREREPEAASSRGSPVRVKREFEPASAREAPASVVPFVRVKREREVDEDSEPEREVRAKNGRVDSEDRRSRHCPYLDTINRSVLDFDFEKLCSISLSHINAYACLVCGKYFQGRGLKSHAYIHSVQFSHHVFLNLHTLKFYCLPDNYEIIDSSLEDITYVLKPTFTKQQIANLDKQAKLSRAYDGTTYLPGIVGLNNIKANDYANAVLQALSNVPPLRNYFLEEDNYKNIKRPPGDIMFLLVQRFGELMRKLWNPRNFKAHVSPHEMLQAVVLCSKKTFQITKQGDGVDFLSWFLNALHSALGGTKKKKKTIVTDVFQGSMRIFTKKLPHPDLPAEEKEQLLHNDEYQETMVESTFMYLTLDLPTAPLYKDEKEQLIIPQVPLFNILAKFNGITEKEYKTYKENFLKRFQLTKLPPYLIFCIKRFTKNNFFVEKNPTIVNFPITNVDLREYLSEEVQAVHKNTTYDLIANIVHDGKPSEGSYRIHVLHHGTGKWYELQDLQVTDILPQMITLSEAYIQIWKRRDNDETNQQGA
How it was run: as §1

[5] = target: T4, USP4 (UniProt Q13107)
T4 sequence (whole entry): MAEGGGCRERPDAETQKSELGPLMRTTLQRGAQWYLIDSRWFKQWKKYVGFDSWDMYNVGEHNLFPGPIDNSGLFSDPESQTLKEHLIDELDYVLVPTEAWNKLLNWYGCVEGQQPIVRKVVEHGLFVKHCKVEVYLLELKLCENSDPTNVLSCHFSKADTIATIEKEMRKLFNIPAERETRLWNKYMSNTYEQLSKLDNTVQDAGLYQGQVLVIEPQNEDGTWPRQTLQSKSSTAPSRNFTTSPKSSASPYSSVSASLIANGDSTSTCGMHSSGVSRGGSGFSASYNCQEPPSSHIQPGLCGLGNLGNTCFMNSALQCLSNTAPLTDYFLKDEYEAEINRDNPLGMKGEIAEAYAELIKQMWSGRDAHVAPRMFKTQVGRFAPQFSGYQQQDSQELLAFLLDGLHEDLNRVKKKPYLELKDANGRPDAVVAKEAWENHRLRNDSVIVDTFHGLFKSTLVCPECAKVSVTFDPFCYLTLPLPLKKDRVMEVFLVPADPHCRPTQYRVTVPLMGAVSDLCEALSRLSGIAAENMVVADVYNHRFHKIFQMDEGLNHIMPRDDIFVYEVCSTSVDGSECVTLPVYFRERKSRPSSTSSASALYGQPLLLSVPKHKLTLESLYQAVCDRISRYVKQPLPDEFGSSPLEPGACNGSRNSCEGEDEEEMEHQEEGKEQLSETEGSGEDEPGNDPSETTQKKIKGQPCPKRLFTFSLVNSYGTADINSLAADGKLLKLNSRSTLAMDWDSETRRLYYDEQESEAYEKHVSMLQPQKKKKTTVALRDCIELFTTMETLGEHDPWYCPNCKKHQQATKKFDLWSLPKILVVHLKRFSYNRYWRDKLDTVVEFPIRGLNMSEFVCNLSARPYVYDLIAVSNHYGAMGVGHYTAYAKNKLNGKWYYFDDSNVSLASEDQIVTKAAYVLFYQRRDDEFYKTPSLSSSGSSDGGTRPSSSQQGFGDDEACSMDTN
How it was run: as §1

Measured: log2 ratio of Biotin-Ahx-Ub-VS probe labelling

USP34, sequence (Q70CQ2 whole entry, the tested form may be a part): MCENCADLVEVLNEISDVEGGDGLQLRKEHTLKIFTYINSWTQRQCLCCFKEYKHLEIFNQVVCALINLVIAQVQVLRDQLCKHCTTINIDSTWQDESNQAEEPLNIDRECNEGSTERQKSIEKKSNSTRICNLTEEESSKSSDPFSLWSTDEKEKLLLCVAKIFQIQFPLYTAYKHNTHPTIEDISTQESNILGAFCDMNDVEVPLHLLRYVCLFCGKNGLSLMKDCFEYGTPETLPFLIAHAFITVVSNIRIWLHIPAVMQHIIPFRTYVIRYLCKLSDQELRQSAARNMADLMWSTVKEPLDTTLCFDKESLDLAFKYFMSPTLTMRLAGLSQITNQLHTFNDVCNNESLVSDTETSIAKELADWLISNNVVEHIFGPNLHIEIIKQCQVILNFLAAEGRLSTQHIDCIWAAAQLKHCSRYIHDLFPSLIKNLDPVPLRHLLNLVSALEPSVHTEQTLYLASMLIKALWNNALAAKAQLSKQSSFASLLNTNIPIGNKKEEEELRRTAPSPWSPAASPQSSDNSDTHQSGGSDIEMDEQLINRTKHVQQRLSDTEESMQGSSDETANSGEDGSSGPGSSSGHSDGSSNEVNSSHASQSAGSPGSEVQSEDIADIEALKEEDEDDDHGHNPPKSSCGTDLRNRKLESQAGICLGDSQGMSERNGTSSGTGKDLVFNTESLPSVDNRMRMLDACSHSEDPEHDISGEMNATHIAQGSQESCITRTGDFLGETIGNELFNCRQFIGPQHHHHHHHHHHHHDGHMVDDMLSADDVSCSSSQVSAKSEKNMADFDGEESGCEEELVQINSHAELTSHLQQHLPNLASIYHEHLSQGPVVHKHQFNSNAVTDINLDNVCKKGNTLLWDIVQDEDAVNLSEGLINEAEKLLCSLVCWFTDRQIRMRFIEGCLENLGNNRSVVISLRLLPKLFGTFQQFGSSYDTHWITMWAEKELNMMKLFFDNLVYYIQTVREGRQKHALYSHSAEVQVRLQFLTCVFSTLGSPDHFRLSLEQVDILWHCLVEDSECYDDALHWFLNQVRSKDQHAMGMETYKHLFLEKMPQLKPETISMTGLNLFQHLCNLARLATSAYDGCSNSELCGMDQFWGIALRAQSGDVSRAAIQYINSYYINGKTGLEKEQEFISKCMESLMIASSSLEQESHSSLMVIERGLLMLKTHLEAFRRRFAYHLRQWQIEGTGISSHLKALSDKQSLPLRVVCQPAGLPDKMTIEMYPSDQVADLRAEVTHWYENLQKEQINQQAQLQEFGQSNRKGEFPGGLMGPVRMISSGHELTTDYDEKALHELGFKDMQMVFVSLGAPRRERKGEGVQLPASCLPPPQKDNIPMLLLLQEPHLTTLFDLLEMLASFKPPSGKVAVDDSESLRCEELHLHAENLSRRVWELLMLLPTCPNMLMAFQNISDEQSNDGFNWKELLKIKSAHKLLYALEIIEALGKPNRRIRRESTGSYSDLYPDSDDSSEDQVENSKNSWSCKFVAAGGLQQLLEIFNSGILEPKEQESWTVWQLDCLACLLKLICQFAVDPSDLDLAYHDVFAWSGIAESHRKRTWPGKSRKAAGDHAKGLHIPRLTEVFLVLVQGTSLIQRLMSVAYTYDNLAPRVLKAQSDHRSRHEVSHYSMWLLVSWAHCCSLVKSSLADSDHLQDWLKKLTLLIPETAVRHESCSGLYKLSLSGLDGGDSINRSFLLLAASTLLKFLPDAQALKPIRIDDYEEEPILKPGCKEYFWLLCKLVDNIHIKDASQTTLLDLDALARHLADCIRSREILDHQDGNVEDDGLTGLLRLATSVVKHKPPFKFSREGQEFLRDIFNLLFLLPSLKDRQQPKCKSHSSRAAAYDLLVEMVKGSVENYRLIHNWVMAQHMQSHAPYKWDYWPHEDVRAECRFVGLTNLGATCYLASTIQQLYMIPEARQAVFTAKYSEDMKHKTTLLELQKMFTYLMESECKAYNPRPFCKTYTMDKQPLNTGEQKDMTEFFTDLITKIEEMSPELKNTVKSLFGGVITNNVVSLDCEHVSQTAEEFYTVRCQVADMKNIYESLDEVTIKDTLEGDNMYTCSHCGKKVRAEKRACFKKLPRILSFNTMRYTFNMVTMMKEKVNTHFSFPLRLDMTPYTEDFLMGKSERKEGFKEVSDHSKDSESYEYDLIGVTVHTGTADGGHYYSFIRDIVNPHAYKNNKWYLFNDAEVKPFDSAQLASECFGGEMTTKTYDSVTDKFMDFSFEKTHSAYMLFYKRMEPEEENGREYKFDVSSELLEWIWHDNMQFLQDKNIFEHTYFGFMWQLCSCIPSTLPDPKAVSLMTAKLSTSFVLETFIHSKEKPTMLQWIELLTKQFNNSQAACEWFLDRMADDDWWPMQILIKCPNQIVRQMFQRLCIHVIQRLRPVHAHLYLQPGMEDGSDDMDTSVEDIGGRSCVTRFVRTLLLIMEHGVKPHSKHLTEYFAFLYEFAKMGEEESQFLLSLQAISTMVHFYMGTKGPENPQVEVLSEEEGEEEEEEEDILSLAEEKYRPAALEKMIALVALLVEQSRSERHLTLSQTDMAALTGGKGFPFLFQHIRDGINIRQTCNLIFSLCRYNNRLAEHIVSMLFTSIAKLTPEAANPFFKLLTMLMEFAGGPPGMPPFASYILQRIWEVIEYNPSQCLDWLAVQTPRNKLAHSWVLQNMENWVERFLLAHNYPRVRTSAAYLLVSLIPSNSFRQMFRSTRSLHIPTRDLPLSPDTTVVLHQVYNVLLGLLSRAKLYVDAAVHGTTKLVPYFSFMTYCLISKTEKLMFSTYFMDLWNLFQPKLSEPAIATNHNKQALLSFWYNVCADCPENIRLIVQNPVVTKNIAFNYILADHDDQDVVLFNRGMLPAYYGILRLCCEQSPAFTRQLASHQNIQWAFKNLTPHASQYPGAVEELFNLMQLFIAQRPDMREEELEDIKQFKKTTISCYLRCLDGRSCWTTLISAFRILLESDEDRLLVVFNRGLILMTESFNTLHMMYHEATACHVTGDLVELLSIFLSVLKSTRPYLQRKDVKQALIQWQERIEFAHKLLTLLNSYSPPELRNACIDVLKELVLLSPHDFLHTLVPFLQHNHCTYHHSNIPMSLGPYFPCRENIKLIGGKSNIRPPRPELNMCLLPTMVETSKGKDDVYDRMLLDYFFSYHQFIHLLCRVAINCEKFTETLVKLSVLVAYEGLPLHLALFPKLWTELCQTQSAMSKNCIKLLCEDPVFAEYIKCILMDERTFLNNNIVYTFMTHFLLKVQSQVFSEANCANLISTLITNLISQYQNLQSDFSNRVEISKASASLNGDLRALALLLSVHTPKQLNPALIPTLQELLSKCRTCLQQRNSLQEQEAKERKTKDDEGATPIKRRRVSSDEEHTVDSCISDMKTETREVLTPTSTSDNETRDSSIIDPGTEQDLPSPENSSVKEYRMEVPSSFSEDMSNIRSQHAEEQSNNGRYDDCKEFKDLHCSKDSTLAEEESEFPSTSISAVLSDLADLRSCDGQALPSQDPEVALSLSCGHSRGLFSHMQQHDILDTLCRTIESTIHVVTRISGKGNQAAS

O=C(CCl)N1CCCCC12CCOCC2
inactive: [1] -0.284 | [2] -0.239 | [3] -0.4 | [4] -0.243 | [5] -0.266

Reference: the supplement of paper PMC11732987, “Enantioselective OTUD7B fragment discovery through chemoproteomics screening and high-throughput optimisation” (Communications Chemistry, 2025)
